# Data taken from PubChem BioAssay (NCI).
# The panel holds about 83,000 compounds, 20% with a hit somewhere; the sample as a whole holds those more often.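 48-hour exposure, single concentration, 96-well plates; percent growth endpoint where 0 means no net growth. Active: below 10.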 A number with no mark means an inactive call. Activity calls are given as the source filed them.
# Key:
# Test in all cases: NCI-60 one-dose screen, 48 h (100 = growth as untreated, 0 = no growth, -100 = all killed)
# K-562 leukemia = details: 10 µM unless noted
# MALME-3M melanoma = details: 10 µM unless noted
# MDA-MB-231 breast = details: 10 µM unless noted
# RXF 393 renal = details: 10 µM unless noted
# SF-268 CNS = details: 10 µM unless noted
# SF-295 CNS = details: 10 µM unless noted
# SF-539 CNS = details: 10 µM unless noted
# UACC-257 melanoma = details: 10 µM unless noted
# M14 melanoma = details: 10 µM unless noted
# HCT-15 colon = details: 10 µM unless noted
# HT29 colon = details: 10 µM unless noted
# SNB-75 CNS = details: 10 µM unless noted
# SNB-19 CNS = details: 10 µM unless noted
# U251 CNS = details: 10 µM unless noted
# PC-3 prostate = details: 10 µM unless noted
# SK-MEL-5 melanoma = details: 10 µM unless noted
# UACC-62 melanoma = details: 10 µM unless noted
# LOX IMVI melanoma = details: 10 µM unless noted
# SK-MEL-28 melanoma = details: 10 µM
# SK-MEL-2 melanoma = details: 10 µM unless noted
SMILES,growth (K-562 leukemia),growth (MALME-3M melanoma),growth (MDA-MB-231 breast),growth (RXF 393 renal),growth (SF-268 CNS),growth (SF-295 CNS),growth (SF-539 CNS),growth (UACC-257 melanoma),growth (M14 melanoma),growth (HCT-15 colon),growth (HT29 colon),growth (SNB-75 CNS),growth (SNB-19 CNS) [%],growth (U251 CNS),growth (PC-3 prostate),growth (SK-MEL-5 melanoma),growth (UACC-62 melanoma),growth (LOX IMVI melanoma),growth (SK-MEL-28 melanoma),growth (SK-MEL-2 melanoma)
NCCOc1ncccc1/C=C1\c2ccccc2-c2ccc(F)cc21,3.28% (active),32.3%,34.7%,25.2%,23.2%,2.01% (active),11.5%,67.6%,25.2%,3.22% (active),13%,15.7%,16,8.04% (active),42.5%,25.1%,34.8%,-11.5% (active),70.2%,112%
COc1cc(/C=C2\CN(S(=O)(=O)c3ccccc3)C/C(=C\c3cc(CN4CCCC4)c(O)c(OC)c3)C2=O)cc(CN2CCCC2)c1O,8.41% (active),-51.6% (active),-32.7% (active),-65.4% (active),12.9%,-34.2% (active),-46.6% (active),40.1%,-19.2% (active),50.3%,-9.09% (active),20.2%,12.2,-21.7% (active),8.85% (active),20.7%,-60% (active),-75.4% (active),10.5%,-0.727% (active)
COc1cc(-c2c3c(cn2S(=O)(=O)c2ccccc2)-c2nc(N)sc2CC3)cc(OC)c1OC,8.08% (active),42.4%,19.3%,2.6% (active),40.7%,11.2%,-31.8% (active),74%,34.4%,27.5%,9% (active),12.1%,29,25.8%,41.8%,14.1%,51.1%,38.4%,68.6%,54.3%
O=c1c2cc(F)ccc2sc2c(NCCN3CCCC3)nc3ccccc3c12,-43.2% (active),83%,30.8%,38.3%,47%,85.6%,61.8%,92%,15.1%,27.6%,13.9%,77.6%,69.2,35.7%,61%,79.7%,38.2%,28.4%,71.6%,91%
Nc1nc(-c2cnccn2)nn1-c1nc2ccccc2s1,93.9%,104%,95.4%,110%,99.2%,103%,101%,99.1%,99.2%,103%,99.7%,96.4%,98.2,93.5%,99.4%,92.2%,101%,105%,104%,99.5%
Nc1ccc(-n2c(=O)oc3ccc(Cl)cc3c2=O)c(Cl)c1,7.44% (active),-29.6% (active),-25.6% (active),-6.99% (active),3.88% (active),-58% (active),-5.36% (active),-21.1% (active),-11.2% (active),1.16% (active),3.86% (active),-41.3% (active),16.2,-8.77% (active),2.14% (active),-83.9% (active),-34.9% (active),0.455% (active),-10.6% (active),-31.6% (active)
COc1cccc(C(=O)NC(c2ccc(C)cc2)c2cc(Cl)c3cccnc3c2O)c1 (stereo not given),7.41% (active),-1.84% (active),31.2%,9.4% (active),6.71% (active),-0.279% (active),1.97% (active),-7.2% (active),-13.9% (active),28.1%,24.1%,28.8%,12.5,3.81% (active),22.8%,-56.8% (active),-20% (active),6.79% (active),44%,22.8%
COc1c(B(O)O)cccc1-c1nc2ccc3[nH]ncc3c2c2c1C1CCC2C1 (stereo not given),55.6%,136%,71.2%,28.5%,67.4%,86%,28%,101%,84%,49.6%,71.9%,2.23% (active),74,66.4%,76.9%,75.7%,70.3%,52%,104%,80.8%
COc1ccc(-c2nc(N3CCN(C(=O)C4CCCCC4)CC3)c3c4c(sc3n2)CCCC4)cc1,0.112% (active),-56.2% (active),36.9%,-59.3% (active),20.3%,-82% (active),-1.73% (active),63.5%,29.9%,49.2%,-49.9% (active),-66.3% (active),69.8,-78.6% (active),-28.7% (active),36.5%,44.1%,5.28% (active),-24.2% (active),24.7%
O=C(Nc1ccc(Br)cc1F)c1cc(I)ccc1O,10.3%,-20.4% (active),32.3%,1.53% (active),12.7%,0.923% (active),9.06% (active),-12.9% (active),16.8%,11.9%,92.4%,-9.93% (active),13.3,3.12% (active),7.07% (active),-68.4% (active),3.48% (active),13.7%,19.1%,-26.7% (active)
O=C(Cn1cc(COc2ncnc3c2cnn3-c2ccccc2)nn1)Nc1ccccn1,96.7%,94.5%,85.2%,112%,92.9%,102%,89.1%,98.4%,97.4%,101%,110%,71.9%,90.8,95.7%,90.3%,92.3%,80.8%,93.8%,97.3%,101%
CC(=O)Nc1nc2c(s1)CCc1c-2cn(S(=O)(=O)c2ccccc2)c1-c1ccccc1,37.9%,-23.6% (active),73.6%,85%,71.4%,43.5%,93.5%,93%,36.9%,51.9%,78.1%,82.8%,93.6,62.4%,40.9%,43.9%,58%,47.1%,95.1%,94.5%
CN1CCN(Cc2ccc(NC(=O)c3[nH]ncc3Nc3cc(OC4CCCC4)ncn3)cc2)CC1,1.53% (active),65.4%,23.8%,-0.487% (active),40.7%,45.9%,30.3%,48.1%,19.9%,12.9%,14.3%,61.7%,59.8,41.1%,8.34% (active),14.5%,29.2%,17.9%,53.1%,49.4%
COc1ccc(-c2nc(-c3ccccc3)c(-c3ccccc3)[nH]2)cc1OC1CCCCC1,81.4%,73%,67%,105%,84.4%,80.9%,102%,93.8%,92.2%,93.4%,99.1%,78.7%,85.8,90.3%,64.8%,93.6%,76.7%,83.4%,96.4%,95.1%
Cn1c(/C=C(\C#N)c2ccccc2)nc2c(N3CCOCC3)nc(Cl)nc21,-13.8% (active),-51.2% (active),-80.3% (active),-86.3% (active),-66.2% (active),85.1%,-88% (active),-61.5% (active),-62.5% (active),-66.8% (active),-54.6% (active),-94.9% (active),56.9,3.21% (active),-62.3% (active),-53.8% (active),-86.1% (active),-87.9% (active),-78.6% (active),-34.4% (active)
